This is part of a sample that, as a whole, favours compounds with a hit. Of some 83,000 tested, about 20% had one in any assay.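 Activity criterion: percent growth below 10, measured after cells in 96-well plates were exposed to a single compound concentration for 48 hours.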 Values without a mark were called inactive. Activity calls are given as the source filed them.
Test system: SK-MEL-2 melanoma
Test: NCI-60 one-dose screen, 48 h (100 = growth as untreated, 0 = no growth, -100 = all killed)
Conditions: 10 µM unless noted
Description: Growth inhibition of the SK-MEL-2 human tumor cell line is measured as a screen for anti-cancer activity. Cells are grown in 96 well plates and exposed to the test compound for 48 hours. Compounds are tested at a single concentration, which is 10^-5 M for most compounds. The reported endpoint is percent growth (GI% or GIPRCNT), where numbers from 0 - 100% represent growth inhibition, and numbers from -100% - 0 represent cell death. For example, a value of 40 represents 60% growth inhibition. A value of 0 means no net growth occurred over the course of the experiment. A value of -40 indicates 40% of cells at the beginning of the experiment died by the end of the experiment. A value of -100 means all cells are dead at the end of the experiment.
NCI-60 Human Tumor Cell Lines Screen was performed using the standard one-dose NCI protocol, which is described in more detail at https://dtp.cancer.gov/discovery_development/nci-60/default.htm.
Compounds with GIPRCNT values below 10 were considered active. Activity score was based on GIPRCNT using the following formula: […]
Score is 0 for GIPRCNT values of 100 or above, 50 for GIPRCNT values of 0, and 100 for GIPRCNT values of -100.

First: COc1cc(OC)c(C2SCC(=O)N2Nc2ncnc3ccccc23)cc1OC (stereo not given)
Second: COc1cc2nc(-c3ccc(C(F)(F)F)cc3)cc(OCCCNCC3CCCO3)c2cc1OC (stereo not given)
The growth of the first is higher: 123% for the first, 91.7% for the second.

Compared with `O=C(CSc1nccc(=O)[nH]1)Nc1ccc(-c2nc3ccccc3[nH]2)cc1`, `COc1ccc(/C=C/C(=O)c2ccc(NC(=O)CSc3nnc(-c4ccc5nc(-c6ccc(Cl)cc6)[nH]c5c4)o3)cc2)cc1` is higher in growth: 107% for the first, 111% for the second.

First: C=CCn1c(SCC(=O)c2ccc(Br)cc2)nnc1-c1c[nH]c2ccccc12
Second: C=CCn1c(SCC(=O)c2ccccc2)nnc1-c1c[nH]c2ccccc12
The growth of the first is higher: 115% for the first, 105% for the second.

Going from `COC(=O)C(Cc1ccccc1)NS(=O)(=O)/N=C1\NC(=O)NC1=C(Cl)Cl` (stereo not given) to `COC(=O)C(C)NS(=O)(=O)/N=C1\NC(=O)NC1=C(Cl)Cl` (stereo not given), the growth rises from 60.3% to 110%.

Going from `Cn1cc(-c2cc(N)n3nc(-c4cn(C)c5ccc(F)cc45)cc3n2)c2cc(F)ccc21` to `Fc1ccc(-c2nc(C(Cl)Cl)nc3cc(-c4ccccc4)nn23)cc1`, the growth rises from 110% to 115%.

Compared with `NS(=O)(=O)c1cccc(Nc2nc(SCC(=O)c3ccc([N+](=O)[O-])cc3)nc3ccccc23)c1`, `CCOC(=O)c1c(Nc2ccccc2)nn2c(N)c(C#N)c(-c3ccc(OC)cc3)nc12` is higher in growth: 13.2% for the first, 89.2% for the second.

Compared with `COc1ccc(-c2cc(C(=O)N=Nc3c(O)[nH]c4ccccc34)c3ccccc3n2)cc1OC`, `N[C@@H](Cc1cn(-c2c3ccccc3nc3ccccc23)nn1)C(=O)O` is higher in growth: 107% for the first, 130% for the second.

First: CCN1CCN(/C(=N\c2sc(-c3ccccc3)nc2-c2ccccc2)c2ccccc2)CC1
Second: Cc1nc(-c2cc3ccccc3oc2=O)ccc1C(=O)/C=C/c1ccc(N2CCOCC2)cc1
The growth of the first is higher: 102% for the first, 91.4% for the second.

Going from `CCOc1ccc2nc(NC(=O)c3ccc(C(F)(F)F)cc3)sc2c1` to `COc1ccc(NC(=O)c2sc3nc(-c4cnccn4)cc(-c4cccs4)c3c2N)cc1`, the growth falls from 103% to 86.6%.

First: CC1=C(C)C(=O)C(Nc2ccccc2)=C(Cl)C1=O
Second: CC1=C(C)C(=O)C(Nc2cccc(C(F)(F)F)c2)=C(Cl)C1=O
The growth of the first is lower: 85.5% for the first, 85.8% for the second.

Going from `Cc1cc(=O)oc2cc(OCCCOc3ccc(/C=C/C(=O)Nc4ccc(Cl)cc4)cc3)ccc12` to `CCOc1ccc([C@H]2C(C(=O)c3ccc(Cl)cc3)C3(N[C@@H]2c2ccccc2)C(=O)Nc2ccc(Br)cc23)cc1` (stereo not given in full), the growth falls from 80.4% to 56.6%.

Going from `Clc1ccc2c(NCCCN3CCOCC3)c3oc4ccccc4c3nc2c1` to `CN(C)CCCOc1c2ccc(Cl)cc2nc2c1oc1ccc(Cl)cc12`, the growth falls from 81.3% to 58.5%.

First: C/C(=N/NC(N)=S)c1ccc(Nc2nc(SCC(C)C)nc(-c3ccc(F)cc3)c2C#N)cc1
Second: O=C(CSc1nc2sc3c(c2c(=O)n1-c1ccc(Cl)cc1)CCCC3)N/N=C/c1ccc(F)cc1
The growth of the first is lower: 11.1% for the first, 136% for the second.

Compared with `CCOC(=O)c1c(Nc2ccccc2)nn2c(-c3ccco3)c(C#N)cnc12`, `COC1CCN(Cc2ccc3c(NNC(=O)c4cnccn4)nc4cc(F)ccc4n23)C1` (stereo not given) is lower in growth: 90.3% for the first, 74.7% for the second.

Compared with `COc1cc(/C=C/C(=O)c2ccc(Cl)cc2)ccc1Oc1nc(NCCO)nc(N2CCOCC2)n1`, `Clc1ccc(-c2cn3cc(Cc4ccc(Cl)c(Cl)c4)sc3n2)cc1` is higher in growth: 99.7% for the first, 113% for the second.

Going from `Cc1sc2c(c1C)c(=O)nc1c(-c3nc(-c4ccc(F)cc4)no3)n[nH]n12` to `O=c1[nH]c2ccc(Cl)cc2cc1CSc1ccccc1Nc1nccc(-c2ccc(Cl)cc2)n1`, the growth rises from 113% to 129%.

Compared with `C#Cc1nc(C2=C(C)C(=O)/C(=N/OC(C)=O)C2)cs1`, `CCOC(=O)c1sc(N)c(C(=O)OCC)c1C` is lower in growth: 96.9% for the first, 75.2% for the second.

First: CN(C)c1ccc(/C=C2\Cc3c(F)ccc(Br)c3C2=O)cc1
Second: COc1ccccc1/C=C/C=N/NC1=NC2C(S1)N(C)C(=O)N2C (stereo not given)
The growth of the first is higher: 108% for the first, 23.9% for the second.

Work on `Cc1cccc2sc(/N=C(\N)C(Cl)(Cl)Cl)nc12` yielded a growth of 118%.

For `N#Cc1c(-c2ccc(Cl)cc2)nc(SCc2ccc([N+](=O)[O-])cc2)nc1N1CCNCC1`, the growth was -2.3% (active).
In the case of `CN1C(=O)N(c2ccccc2)C2N=C(N/N=C/c3ccccc3)SC21` (stereo not given), the growth is reported as -3.76% (active).
`CCOC(=O)c1sc(NCC(=O)Nc2cccc([N+](=O)[O-])c2)c(C(=O)OCC)c1C` was tested, and the growth was -24% (active).

Source: PubChem BioAssay (NCI)
